From PubChem BioAssay
Active and inactive are the calls of the source. Unless noted, the rule behind the calls is not given here.

How the values were obtained:
[1] = circadian clock period modulators, cell-based, LOPAC library, luminescence reporter (AID 2774); conditions: circadian reporter cells, at 7 µM, actives lie on both sides;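 note: values are relative to mean of DMSO wells on each plate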
[2] = test system: Hepatitis C virus NS3 helicase; experiment: HCV NS3 helicase inhibitors, primary screen, biochemical, fluorescence polarization, LOPAC1280 library (AID 687035; in the data active = inhibition above about 37%); conditions: Purified HCV NS3 helicase, Cy5-dT15 ssDNA binding fluorescence polarization; stronger effect = higher value; concentration not given here
[3] = Cy5 fluorescence quenching or enhancement artefacts, artefact control for HCV NS3 helicase inhibitor project, biochemical, LOPAC1280 (AID 687037); conditions: Cy5-DNA-NS3h complex fluorescence interference counterscreen
[4] = sensitizers of A549 cells to miR-34 induction, primary screen, imaging, A549 dox-inducible miR-34, nuclei and caspase counts (AID 1347080;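 active = compounds whose cell count with miR-34 switched on is under 0.7 times the count with it off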); conditions: A549 miR-34 inducible, Hoechst nuclei count, 48 h
[5] = phospholipid biosynthesis inhibitors in animal cells, primary screen, cell-based, LOPAC library, screen 4 (AID 1347384); conditions: phospholipid biosynthesis inhibition screen, at 10 µM
[6] = viability rescue of complex I mutant cybrids, primary screen, cell-based, galactose medium, ATP luminescence (AID 1645843;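 active = z-score of at least 1.8 in each of two replicates, scored against plate mean and spread of sample wells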;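 note: positive z means more ATP and so rescue of galactose-driven cybrid death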); conditions: complex I mutant cybrid cells, 72 h, stronger effect = higher value
[7] = stronger effect = lower value, cell number ratio, induced over uninduced
[8] = measured here: relative caspase fold change +Dox/-Dox
[9] = measured here: total cells with miR-34 induction, stronger effect = lower value
[10] = measured here: total cells without miR-34 induction

Compound | period change [1] | inhibition [2] | fluorescence ratio (interference) [3] | fold change [4, 7] | fold change [4, 8] | cell count [4, 9] | cell count [4, 10] | outcome [5] | z-score [6]
CC[C@@H](C)[C@H]1O[C@]2(CC[C@@H]1C)C[C@@H]1C[C@@H](C/C=C(\C)[C@@H](O[C@H]3C[C@H](OC)[C@@H](O[C@H]4C[C@H](OC)[C@@H](O)[C@H](C)O4)[C@H](C)O3)[C@@H](C)/C=C/C=C3\CO[C@@H]4[C@H](O)C(C)=C[C@@H](C(=O)O1)[C@]34O)O2 | 0.095 h (inactive) | -2% (inactive) | 1 (inactive) | 0.888 (inactive) | 0.534 | 1760 | 1980 | inactive | -1.29 (inactive)
CCN(c1nc(N)c(C(=O)N=C(N)N)nc1Cl)C(C)C | -0.06 h (inactive) | -2% (inactive) | 1 (inactive) | 1.19 (inactive) | 1.19 | 5200 | 4360 | inactive | -1.38 (inactive)
CN1CC(O)C(O)C(O)C1CO (configuration not stated) | 0.06 h (inactive) | -3% (inactive) | 1 (inactive) | 0.95 (inactive) | 1.01 | 10300 | 10800 | inactive | 0.28 (inactive)
O=C(O)CC1CCCc2ccccc2C1O (configuration not stated) | 0.085 h (inactive) | -4% (inactive) | 1 (inactive) | 1.02 (inactive) | 1.73 | 10700 | 10500 | inactive | 0.315 (inactive)
c1ccc(CN2CCC3(CCCc4ccccc43)CC2)cc1 | 0 h (inactive) | -3% (inactive) | 1 (inactive) | 1.19 (inactive) | 0.602 | 7360 | 6160 | inactive | -1.27 (inactive)
Nc1nc(Cl)nc2c1ncn2[C@@H]1O[C@H](CO)[C@H](O)C1O (some centres not stated) | -0.125 h (inactive) | 0% (inactive) | 1 (inactive) | 1.07 (inactive) | 1.14 | 1860 | 1750 | inactive | -0.705 (inactive)
COc1cc(CC(=O)O)ccc1O | 0.03 h (inactive) | 1% (inactive) | 1 (inactive) | 1.05 (inactive) | 0.734 | 10100 | 9570 | inactive | 0.08 (inactive)
O=C1C2C=CC=CC2=NC(=S)N1CCN1CCC(=C(c2ccc(F)cc2)c2ccc(F)cc2)CC1 (configuration not stated) | -0.295 h (inactive) | 1% (inactive) | 1 (inactive) | 0.996 (inactive) | 1.03 | 9730 | 9760 | inactive | -0.96 (inactive)
Cc1cn([C@H]2C[C@@H](N=[N+]=[N-])[C@@H](CO)O2)c(=O)[nH]c1=O | 0.06 h (inactive) | -1% (inactive) | 0.9 (inactive) | 1.13 (inactive) | 1.91 | 8200 | 7230 | inactive | 0.445 (inactive)
CC(=O)N[C@@H](Cc1c[nH]c2ccccc12)C(=O)OCc1cc(C(F)(F)F)cc(C(F)(F)F)c1 | 0.005 h (inactive) | -3% (inactive) | 0.9 (inactive) | 1.03 (inactive) | 1.8 | 9980 | 9690 | inactive | -0.03 (inactive)
CC(N)(C(=O)O)c1ccc(C(=O)O)cc1 (configuration not stated) | -0.11 h (inactive) | -2% (inactive) | 1 (inactive) | 1.05 (inactive) | 1.27 | 11100 | 10600 | inactive | 0.615 (inactive)
Nc1c(S(=O)(=O)O)cc(Nc2ccc(Nc3nc(Cl)nc(Nc4ccc(S(=O)(=O)O)cc4)n3)c(S(=O)(=O)O)c2)c2c1C(=O)c1ccccc1C2=O | 0.105 h (inactive) | 86% (active) | 0.7 (active) | 1.07 (inactive) | 0.889 | 9580 | 8990 | inactive | 4.81 (active)
CN(C)C(N)=NCCC[C@H](N)C(=O)O | -0.14 h (inactive) | -2% (inactive) | 1 (inactive) | 0.963 (inactive) | 1.27 | 9830 | 10200 | inactive | 0.265 (inactive)
Nc1ncnc2c1nc(Br)n2C1OC2COP(=O)(O)O[C@@H]2C1O (some centres not stated) | -0.095 h (inactive) | -5% (inactive) | 0.9 (inactive) | 0.962 (inactive) | 1.6 | 8440 | 8780 | inactive | 0.735 (inactive)
Nc1cc(Cl)c(NC2=NCCN2)c(Cl)c1 | 0.07 h (inactive) | -4% (inactive) | 0.9 (inactive) | 1.02 (inactive) | 1.68 | 11100 | 10900 | inactive | 0.705 (inactive)
Cc1ccccc1/C=C/C1=NCCN1 | -0.13 h (inactive) | -5% (inactive) | 1 (inactive) | 1.01 (inactive) | 0.996 | 7710 | 7640 | inactive | -1.06 (inactive)
Cc1cc(NC(=O)Nc2ccc3c(ccn3C)c2)sn1 | -0.055 h (inactive) | -1% (inactive) | 0.9 (inactive) | 1.07 (inactive) | 1.78 | 9080 | 8470 | inactive | 0.19 (inactive)
O=C(Nc1cccc(C(=O)Nc2ccc(S(=O)(=O)O)c3cc(S(=O)(=O)O)cc(S(=O)(=O)O)c23)c1)Nc1cccc(C(=O)Nc2ccc(S(=O)(=O)O)c3cc(S(=O)(=O)O)cc(S(=O)(=O)O)c23)c1 | -0.03 h (inactive) | 91% (active) | 1.1 (inactive) | 1.05 (inactive) | 0.567 | 9650 | 9220 | inactive | 0.865 (inactive)
